Screening data (PubChem BioAssay)
AMA1-RON2 inh: AMA1-RON2 (P. falciparum) interaction inhibition; AlphaScreen AMA1-biotinylated RON2 peptide binding; Potency, µM (series often up to 58.2 µM), without a hit: top-dose activity change, negative = inhibition, actives largely listed as inhibitors; 0.2% of 360,000 active;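 also: 0% = vehicle wells and -100% = peptide control; nearly all actives have a fitted effect of over 45% in size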
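AMA1 (3D7) with his tag at 25 nM final met compounds first, then biotinylated RON2 peptide at 25 nM; detection used donor plus acceptor beads, 10 µg/mL apiece, read by AlphaScreen after 30 min at room temperature.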
TbPYK inhibitor: blocks Trypanosoma brucei pyruvate kinase; Potency, µM (series often up to 76.8 µM), for the others: at the top dose activity, negative = inhibition, hits mostly inhibitors; 0.12% of 410,000 active; TbPYK enzyme, Kinase-Glo Plus ATP luminescence, 45 min; Q57TT1; also: nearly all actives have a fitted effect of over 50% in size
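Assay buffer: 50 mM TEA pH 7.2, 100 mM KCl, 10 mM MgCl2, 0.05% BSA, 0.01% Tween-20. Pyruvate kinase from T. brucei plus substrate met compound, then ADP (130 uM final). Luminescence was read post 45 min RT.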
RE007 growth inh: less growth of the S. pombe RE007 Vpr strain. S. pombe RE007 Vpr strain, BacTiter-Glo ATP luminescence, 24 h. Potency, µM (doses to about 92.2 µM), for the others: at the top dose activity change, negative = less growth, hits mostly inhibitors. 0.21% of 360,000 active. AID 651644; active = well fitted falling curve with a large enough effect; inconclusive = small, poorly fitted or top-dose-only effect; inactive = no such curve, though single readings can be large or run the other way; also: nearly all actives have a fitted effect of over 50% in size
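Fission yeast strain RE007, carrying one chromosomally integrated HIV-1 vpr copy, was seeded at OD 0.01 in PMG+AL medium with 23 nL pinned compound. After 24 h at 30 °C and 99% humidity, viability was read by BacTiter-Glo luminescence.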
LmPK inh: blocks Leishmania mexicana pyruvate kinase activity | Q27686 | purified LmPK, Kinase-Glo ATP luminescence, 1 h | Potency, µM (top dose mostly 57.5 µM), for the others: top-dose activity change, negative = inhibition, usual class: inhibitors | 0.37% of 290,000 active | AID 1721
Target sequence (Q27686 whole entry, looked up): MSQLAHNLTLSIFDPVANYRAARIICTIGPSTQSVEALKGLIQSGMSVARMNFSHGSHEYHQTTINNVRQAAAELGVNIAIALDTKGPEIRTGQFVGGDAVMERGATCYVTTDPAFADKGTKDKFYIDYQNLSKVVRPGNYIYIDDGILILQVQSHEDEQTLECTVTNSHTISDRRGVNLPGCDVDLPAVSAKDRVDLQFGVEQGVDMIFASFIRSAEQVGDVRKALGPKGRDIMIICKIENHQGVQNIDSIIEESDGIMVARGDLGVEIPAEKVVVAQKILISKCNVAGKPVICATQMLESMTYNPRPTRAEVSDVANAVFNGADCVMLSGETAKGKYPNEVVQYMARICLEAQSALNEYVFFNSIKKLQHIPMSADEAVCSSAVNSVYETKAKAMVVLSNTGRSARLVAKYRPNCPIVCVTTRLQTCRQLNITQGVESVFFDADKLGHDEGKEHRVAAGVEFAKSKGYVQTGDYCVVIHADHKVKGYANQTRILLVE
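In 50 mM imidazole pH 7.2 with 7 mM MgCl2, LmPK (0.1 nM) turned over PEP (0.5 mM) and ADP (0.1 mM) for 1 h at room temperature. Luciferase read-out of ATP.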
Starred values were filed as active, the others as inactive; ? = inconclusive; . = no result shown; [ ] = remark or other dose. Hits are enriched below; roughly 0.68% of the tested compounds scored in any of these assays. Unless noted, calls follow the shape of the dose curve; as a rule, active = well fitted curve in the direction sought with a large enough effect; inconclusive = small, poorly fitted or top-dose-only effect, or another doubt; inactive = no such curve, though single readings can be large; an effect the other way counts as inactive or inconclusive. Unless noted, % is scaled to controls: 0 for no effect and ±100 for the full control effect; potency is read from the fitted curve at half-maximal effect.

SMILES	AMA1-RON2 inh	TbPYK inhibitor	RE007 growth inh	LmPK inh
CCc1nnc(NC(=O)CSc2sc3c(O)cc(=O)[nH]c3c2C#N)s1	10µM*	0.0%	-7.0%	-1.3%
CCSC1(SCC)N=C(N)C2(C#N)C(c3ccc(F)cc3)C12C#N (stereo not given)	-8.8%	-6.8%	4.47µM*	-3.7%
CCC(=O)Nc1cc(C)c(NC(=O)c2ccco2)cn1	-7.8%	-3.1%	-10.2%	-1.4%
O=C(/C=C/c1cccs1)NC(=S)NNC(=O)c1ccccc1O	-70.2%	-9.5%	4.6%	2.6%
COc1cc(NCCC(=O)c2cccs2)c(OC)cc1Cl	14.1µM*	?	-28.1%	-4.8%
Clc1ccc(N=c2ssnc2Cl)cc1	-4.7%	25.1µM*	?	-0.1%
O=C1CC(N2CCN(c3ccccc3Cl)CC2)C(=O)N1c1ccc(F)cc1 (stereo not given)	-0.2%	-2.5%	?	7.3%
O=C(Oc1ccc(O)cc1)C12CC3CC(CC(C3)C1)C2	13.3%	-1.8%	-8.7%	10.3%
CCOC(=O)c1ccc(N2C(=O)CC(N3CCC(C#N)(c4ccccc4)CC3)C2=O)cc1 (stereo not given)	4.0%	-6.1%	22.4µM*	5.9%
Cc1ccc(C(=O)NCc2ccc(Cl)c(Cl)c2)o1	-16.8%	1.0%	25.1µM*	3.2%
CC1(C)CC(=O)C(C=NCCN2CCN(C3CC(=O)N(c4ccc(Cl)c(Cl)c4)C3=O)CC2)=C(O)C1 (stereo not given)	80.6%	5.2%	10µM*	3.7%
CC(C)c1ccc(NC(=O)c2csnn2)cc1	0.6%	-1.8%	11.4%	-14.7%
CN(C)c1ccc(N=Nc2cccc3ccoc23)cc1	14.1µM*	1.6%	.	-14.6%
Cc1ccc(C(=O)OCC(=O)NNC(=O)c2ccc([N+](=O)[O-])cc2)o1	83.2%	-1.0%	-5.8%	.
CN(C)c1ccc(C(CNC(=O)c2ccc(C#N)cc2)c2c[nH]c3ccccc23)cc1 (stereo not given)	14.1µM*	-6.2%	-3.7%	2.0%
O=C(Cc1ccccn1)c1ccc(Cl)cc1	79.7%	-3.6%	?	.
C/C(=N\NC(=O)c1csc(C)c1C)c1ccc(C)s1	16.9%	-10.2%	0.9%	-3.0%
Cc1ccc(-c2nc3ccccc3n2C)o1	-4.7%	?	39.8µM*	14.1µM*
CC(=C/c1ccco1)/C=N/N1CCN(c2ccccc2)CC1	0.7%	.	0.3%[3.69 µM]	15.8µM*
COCCNC(=S)N1CCN(S(=O)(=O)c2ccc(Cl)s2)CC1	-9.4%	-2.5%	3.6%	-9.1%
Cc1ccc(/C=N/NC(=O)c2ccoc2C)s1	2.7%	-13.0%	-17.5%	14.1µM*
COc1ccc(S(=O)(=O)/C(C#N)=C/Nc2ccccc2F)cc1	-6.2%	-2.7%	0.4%	1.8%
COc1cc(C)c(Br)cc1S(=O)(=O)NCCCN1CCOCC1	19.6%	-0.8%	1.9%	-1.4%
Cc1occc1C(=O)N/N=C/c1ccccc1[N+](=O)[O-]	-3.4%	-11.1%	24.1%	14.1µM*
c1coc(-c2ncc[nH]2)c1	28.2µM*	-11.6%	0.0%	-0.4%
SMILES	AMA1-RON2 inh	TbPYK inhibitor	RE007 growth inh	LmPK inh
CCOC(=O)c1ccc(N=c2ssnc2Cl)cc1	-17.6%	35.5µM*	?	-12.3%
Fc1cccc(Cl)c1/C=C/c1cnc2ccccc2n1	6.3%	?	-2.7%	-18.3%
CCCCCCCCCCCCCCCCn1cc[n+](C)c1	2.4%	-2.3%	14.1µM*	3.1%
O=C(O)C1C2C=CC(O2)C1C(=O)NCc1ccc(Cl)cc1 (stereo not given)	15.7%	-4.4%	35.5µM*	-1.9%
O=C(Nc1ccc2c(c1)OCCO2)c1coc2ccccc2c1=O	3.0%	?	-11.2%	7.94µM*
O=C(Nc1ccc(C(=O)N2CCCCC2)cc1)c1ccccc1	15.0%	?	-11.8%	.
CCN(C(=O)COc1ccc(C)cc1OC)c1cccc2ccccc12	4.7%	1.5%	3.9%	.
N#C/C(C(=O)c1ccccc1)=C1/CCCCCN1	-9.1%	-0.1%	28.2µM*	-17.7%
O=C(N/N=C/c1ccc(F)cc1)c1sccc1OCc1ccc(F)cc1	4.9%	-1.1%	0.5%	1.5%
COc1ccc(-n2cc(-c3ccccc3)[nH]c2=S)cc1	11.1%	?	15.0%	?
O=C1NC(=S)S/C1=C\C=C\c1ccc([N+](=O)[O-])o1	-21.1%	-19.5%	39.8µM*	-12.7%
O=C(Cn1c2c(sc1=O)C1c3ccccc3OCC1CS2)Nc1ccc(Cl)c(Cl)c1 (stereo not given)	26.2%	-10.7%	5.3%	2.5%
Cc1cccc(C)c1N=Nc1c(C)cc(O)cc1C	?	-5.0%	25.1µM*	-14.8%
O=[N+]([O-])c1ccc(S(=O)(=O)Nc2ccc(-c3ccccc3)cc2)cc1	-26.3%	-2.9%	35.5µM*	.
